Several values for one entry are separate records, joined by “and”; a condition that tells them apart may be missing. Identical values can stand only once. Out of some 360,000 compounds screened, about 7,500 (2.1%) were called active. Another 20% or so got no clear call; they are omitted. The call rests on the fitted dose curve; in most records, active means well fitted inhibition curve with a large enough effect; inconclusive means small, poorly fitted or top-dose-only effect, or effect the other way; inactive means flat fitted curve, though single readings scatter. Shown is part of a subset that was picked to be rich in actives. A call without a number means that no potency is given here.
Potency means the concentration at half of the fitted maximal effect.

A short description of the assay: Nrf2 qHTS screen for inhibitors. Further: nearly all actives have a fitted effect of over 60% in size. As to conditions: A549 ARE-Fluc reporter, luciferase luminescence, 18-24 h; series mostly up to 46 µM. A digest of the protocol:
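Nrf2 function is reported as luminescence of an ARE-controlled luciferase in A549 cells. Compounds were tested at several concentrations, and a CellTiter-Fluor read on the same wells flagged cytotoxicity.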
Background: Quantitative high-throughput screening tests each substance at several concentrations.
For `CC1(C)O[C@@H]2CC3C4C[C@H](F)C5=CC(=O)C=CC5(C)C4C(O)CC3(C)[C@]2(C(=O)CO)O1` (stereo partly specified), the Potency is 0.0046 µM (active).
On the same count and under the same terms, under `CC[C@@]1(C(=O)OC)N[C@H](CN(C)C(C)=O)[C@@H]2C(=O)N(C)C(=O)[C@@H]21` stands “inactive”; under `COc1ccc(NC(=O)c2cnc(NS(=O)(=O)c3ccccc3)nc2)cc1`, “inactive”.
Take `O=S(=O)(Nc1ccc2ccccc2c1)N1CCCCC1`: the Potency result is “inactive”.
The same measure, in the same setting: for `CCCCCCCCn1c2c(c(=N)c3c1CCC3)CCCC2` the value was 9.2 µM (active).
Same read-out and setting: for `COc1ccc(CN2C(=O)C(NC(=O)c3cccc(C)c3)(C(F)(F)F)N=C2c2ccccc2)cc1` (stereo unspecified) the value was “inactive”; for `COc1cc(C(=O)OCC(=O)NC23CC4CC(CC(C4)C2)C3)cc(OC)c1OC`, “inactive”; for `C[C@H](O)[C@@H]1C(=O)N2CCc3ccc(N4CCOCC4)cc3[C@@H]2C[C@@H]1N(C)C(=O)C(C)(C)C`, “inactive”.
On the same count and under the same terms, for `CN(CC(=O)Nc1ccc(OC(F)F)cc1)S(=O)(=O)/C=C/c1ccccc1` the value was “inactive”.
As to `COC[C@@H]1NS(=O)(=O)c2ccc(Br)cc2O[C@H]1c1ccccc1`, the Potency entry is “inactive”.
With `NS(=O)(=O)c1ccc(CCNC(=O)CNC(=O)Cc2ccccc2)cc1`, the Potency result is “inactive”.
For the compound `CCOC(=O)C1CCCN(C(=O)C2CCN(S(=O)(=O)c3ccc(Cl)c(C(F)(F)F)c3)CC2)C1` (stereo unspecified), the Potency entry was “inactive”.
On the same count and under the same terms, for `COc1cccc(-c2nnc3n(CCc4ccccc4)c(=O)c4ccccc4n23)c1O` the value was “inactive”; for `CCOc1cc(C(=O)N(Cc2ccccc2)c2ccc(C)cc2)ccc1OCC(=O)N1CCOCC1`, “inactive”.
For `COc1ccc(CCNc2cc(N3CCN(C(=O)c4ccccc4OC)CC3)ccc2[N+](=O)[O-])cc1OC`, the Potency was 5.8 µM (active).
Still for that read-out and setting: for `COc1ccccc1CNC(=O)CCCCn1c(=O)c2ccccc2n(CC(=O)Nc2cc(Cl)ccc2C)c1=O` the value was “inactive”; for `CC(=O)c1ccc(-c2nnc(CCC(=O)N(C)Cc3cnc4ccccn34)o2)s1`, “inactive”.
The same measure, in the same setting: under `COc1ccc(CNC(=O)COC(=O)c2ccc(C)c(S(=O)(=O)N3CCOCC3)c2)cc1OC` stands “inactive”; under `C=CC[C@@H](CC(=O)N[C@H](CO)Cc1ccccc1)C(=O)N[C@@H](COC(=O)[C@@H](CC=C)Cc1ccc(F)cc1)Cc1c[nH]c2ccccc12`, “inactive”; under `COc1ccc(-c2ccc3c(c2)[C@@H]2C[C@H](N(C)S(=O)(=O)c4ccccc4)[C@H]([C@H](C)O)C(=O)N2CC3)cc1`, “inactive”.
On the same count and under the same terms, under `C[C@@H]1NS(=O)(=O)c2cc(Cl)ccc2O[C@@H]1c1ccccc1` stands “inactive”.
For the compound `CCn1nnc2cc(C(=O)Nc3ccc(C(=O)OC(C)C)cc3)ccc21`, the Potency result is “inactive”.
On the same count and under the same terms, under `C=CCOC(=O)C1=C(C)NC(C)=C(C(=O)OCC=C)C1c1cccs1` stands 20.6 µM (active); under `COc1ccc2sc(-c3ccc(N(C)C)cc3)c(-c3ccc4cc[nH]c4c3)c2c1`, “inactive”; under `COc1ccc(Cl)cc1NC(=O)c1sc2nc3c(cc2c1N)CN(C)CC3`, “inactive”.
Same read-out and setting: under `CCOC(=O)c1c(-c2ccccc2)oc2cc(Br)c(O)cc12` stands “inactive”.
Turning to `O=C(CN1C(=O)NC2(CCCCCC2)C1=O)Nc1ccc([N+](=O)[O-])cc1`, the Potency entry was “inactive”.
On the same count and under the same terms, for `CCOC(=O)/C(=N\Nc1ccccc1[N+](=O)[O-])c1csc(Nc2ccccc2)n1` the value was 20.6 µM (active); for `CC(=O)c1c(C)[nH]c(C(=O)OCC(=O)Nc2c(C)n(C)n(-c3ccccc3)c2=O)c1C`, “inactive”; for `Cc1cc(N)n(-c2ccc(S(=O)(=O)N3CCCC3)cc2[N+](=O)[O-])n1`, “inactive”.
Regarding `Cc1ccc(C(=O)CSc2nc(-c3ccccc3)nc3c2CCCC3)c(C)c1`, the Potency entry is “inactive”.
On the same count and under the same terms, for `CCc1c(SCCC(=O)O)nc2ccccc2c1C` the value was “inactive”.
The same measure, in the same setting: for `Cc1ccc(C(=O)Nc2cc3c(cc2N2CCCC2)n(C)c(=O)c(=O)n3C)cc1` the value was “inactive”.
Consider `O=C(N/N=C/c1ccccn1)c1cccc(NC(=O)c2ccc(Cl)cc2)c1`, for which the Potency was 23.1 µM (active).
On the same count and under the same terms, under `COc1ccc(C2NCCCC2c2ccccc2)cc1` (stereo unspecified) stands “inactive”.
Regarding `Cc1nc2ccc(S(=O)(=O)N(CC(=O)Nc3ccc(F)cc3)Cc3ccccc3)cc2s1`, the Potency result is “inactive”.
On the same count and under the same terms, for `Cc1cccc(N2CCN(C(=O)c3oc(=O)c4ccccc4c3-c3ccccc3)CC2)c1C` the value was “inactive”.
On the same count and under the same terms, under `Cn1c(=O)c2c(nc(SCC(=O)Nc3ccc(F)cc3)n2Cc2ccc(Cl)cc2)n(C)c1=O` stands “inactive”.
Still for that read-out and setting: for `O=S(=O)(c1ccc(Br)cc1)c1nnn2c1nc(NC1CCCCCC1)c1sccc12` the value was “inactive”; for `CCOc1ccc(Nc2nc3c(S(=O)(=O)c4cccc(Cl)c4)nnn3c3ccsc23)cc1`, 14.6 µM (active).
In the case of `O=C(N[C@H]1C/C=C\C(c2ccc(F)cc2)N(Cc2ccccc2)C(=O)C1)OCC1c2ccccc2-c2ccccc21` (stereo partly specified), the Potency result was “inactive”.
Still for that read-out and setting: under `Cc1cccc(N=C2NN=C(c3c[nH]c4ccccc34)CS2)c1` stands “inactive”.
On the same count and under the same terms, for `C=CCC[C@@H](Cc1ccc(F)cc1)C(=O)OC[C@H](Cc1c[nH]c2ccccc12)NC(=O)[C@@H](CC=C)CC(=O)N(CCO)Cc1ccccc1` the value was 20.6 µM (active); for `COc1ccc(S(=O)(=O)N(C)C[C@@H]2Oc3ccc(NC(=O)Nc4c(C)noc4C)cc3C(=O)N([C@H](C)CO)C[C@@H]2C)cc1`, “inactive”.
Same read-out and setting: under `COc1ccccc1CNC(=O)c1ccc(-n2c(C)cc3c2CCCC3)cc1` stands “inactive”; under `CN(C(=O)c1cccc(NC(=O)C2CCN(C(=O)OC(C)(C)C)CC2)c1)C1CCC1`, “inactive”; under `COc1cc(/C=N/Nc2nc3ccccc3s2)ccc1O`, “inactive”.
For `O=C1c2ccccc2C2=Nc3ccccc3SC(c3ccccc3F)C12` (stereo unspecified), the Potency is 23.1 µM (active).
On the same count and under the same terms, under `O=C(NCc1ccccc1CN1CCCC1)c1cccc(S(=O)(=O)Nc2ccc(F)cc2)c1` stands “inactive”.
On the same count and under the same terms, for `COc1ccc(NC(=O)/C(N=Nc2cccc(S(=O)(=O)Nc3ccc(SC(F)F)cc3)c2)=C(\C)O)cc1` the value was “inactive”.
In the case of `Cc1ccc(-c2noc(CSc3nnc(-c4ccc(Cl)cc4)n3C)n2)cc1`, the Potency entry is “inactive”.
On the same count and under the same terms, for `Cc1ccc(OCCSc2nc(C)c(Cc3ccccc3)c(=O)[nH]2)cc1` the value was “inactive”.
On the same count and under the same terms, for `COc1ccc(S(=O)(=O)N/N=C\c2ccc(OC)c(COc3ccc(C)cc3[N+](=O)[O-])c2)cc1` the value was “inactive”; for `CC(=O)Nc1cccc(/C(C)=N/NC(=O)c2c(-c3ccccc3Cl)noc2C)c1`, 9.2 µM (active).
Still for that read-out and setting: under `O=[N+]([O-])c1cccc2ncccc12` stands “inactive”; under `CC1Cc2nc(SCC(=O)Nc3ccccc3F)n(C)c(=O)c2S1` (stereo unspecified), “inactive”; under `CC(C)(C)OC(=O)C[C@@H]1C/C=C\C[C@H](CC(=O)N[C@@H](CO)Cc2ccccc2)C(=O)N[C@H](Cc2ccccc2)COC1=O`, “inactive”.
Consider `CC(=O)c1c(C)[nH]c(C(=O)OCC(=O)Nc2sc3c(c2C#N)CCCC3)c1C`, for which the Potency is 18.4 µM (active).
On the same count and under the same terms, under `CCC(=O)Nc1ccccc1-c1nc2ccccc2n(CC(=O)Nc2ccc(C)c(C)c2)c1=O` stands “inactive”; under `Cc1ccc(-n2c(=O)c3cccnc3n2CC(=O)NCc2ccc(F)cc2)cc1C`, “inactive”; under `CCc1nc2nc(C)cc(Nc3ccc(F)c(Cl)c3)n2n1`, “inactive”.
On the same count and under the same terms, for `Cc1cccc(S(=O)(=O)c2cn(Cc3ccccc3)c3cc(N4CCOCC4)c(F)cc3c2=O)c1` the value was “inactive”.
For `COc1ccc(NC(=O)C2CCCN(S(=O)(=O)c3cccc4cccnc34)C2)cc1` (stereo unspecified), the Potency was 23.1 µM (active).
Still for that read-out and setting: for `Cc1cccc(N2CCN(c3ccc(NC(=O)/C=C\C(=O)O)cc3)CC2)c1` the value was “inactive”.
For `Cc1ccc2cccc(NC(=O)c3cccc4ccccc34)c2n1`, the Potency entry was “inactive”.
As for `CCC(=O)N1CCc2cc(Br)cc(S(=O)(=O)CCC(=O)N3CCN(c4ccc(F)cc4)CC3)c21`, the activity change, negative = inhibition is 3.12% [at 9.27 µM] (inactive).
For the compound `CC(C)NC(=S)N1CCN(C(c2ccccc2)c2ccccc2)CC1`, the Potency result is “inactive”.
Consider `CCc1nc(Nc2ccc(NC(C)=O)cc2)c2oc3ccccc3c2n1`, for which the Potency result is “inactive”.
Same read-out and setting: for `CC[C@]12c3[nH]c4ccc(Cl)cc4c3CCN1C(=O)[C@@H](CC(=O)NCCN1CCOCC1)C[C@@H]2C(=O)N1CCN(C(=O)C2CC2)CC1` the value was “inactive”; for `COCCNC(=O)c1ccc(N2CCC3(CC2)OCCO3)c([N+](=O)[O-])c1`, “inactive”; for `COc1ccc(CCNC(=O)c2ccccc2-c2ccccc2C(=O)O)cc1OC`, “inactive”.
On to `O=C(N/N=C/c1ccccn1)c1ccc(S(=O)(=O)N2CCCCCC2)cc1`, for which the Potency result was “inactive”.
The same measure, in the same setting: for `Cn1ccc(NC(=O)Nc2ccc(Cl)cc2)n1` the value was “inactive”.
The same measure, in the same setting: for `CN(C)C(=O)CCc1ccc2c3c([nH]c2c1)[C@]1(C)[C@@H](C(=O)N2CCCCC2)C[C@H](CC(=O)NCCC2=CCCCC2)C(=O)N1CC3` the value was “inactive”.
On the same count and under the same terms, under `CC(C)NC(=O)C1CCC(Cn2c(=O)c3sccc3n(Cc3ccc(F)cc3)c2=O)CC1` (stereo unspecified) stands “inactive”; under `CC(C)N(C(=O)CSc1nc(COc2ccccc2)nc2ccccc12)C(C)C`, “inactive”; under `CCCc1nc2sc3c(c2c(=O)n1NC(=O)CCCl)CCCC3`, 11.6 µM (active).
Take `COc1cc(C(=O)N(C)Cc2cccc(OC)c2OC)ccc1OCC(=O)Nc1cccc(C(F)(F)F)c1`: the Potency was 25.9 µM (active).
Turning to `CCc1cc2c(cc3c(=O)n(CC(=O)NCc4cccc(Cl)c4)nc(CC)n32)s1`, the Potency result was “inactive”.
On the same count and under the same terms, under `Cc1cc(C(=O)OCC(=O)N2C(C)CCCC2C)c2ccccc2n1` (stereo unspecified) stands 18.4 µM (active); under `Cc1ccc(S(=O)(=O)N2CCN(c3ncnc4ccccc34)CC2)cc1`, 2.31 µM (active) and 8.2 µM (active).
Still for that read-out and setting: for `COc1ccc(CCNc2nc(-c3cccc(NC(C)=O)c3)cs2)cc1OC` the value was “inactive”; for `CCC(C(=O)Nc1cc(OC)ccc1OC)n1c(=O)c(C(F)(F)F)nc2ccccc21` (stereo unspecified), “inactive”; for `O=c1c([N+](=O)[O-])cc(C(F)(F)F)cn1Cc1cccc(Cl)c1`, “inactive”.
The same measure, in the same setting: under `CCN(Cc1ccccc1)C(=O)c1cn(-c2cccc(OC)c2)c(=O)c2ccccc12` stands “inactive”; under `CC(C)(C)S(=O)(=O)N1Cc2cc(CO)cc(CCO)c2[C@H]1CCO`, “inactive”; under `CCCc1nc2c(c(=O)c3ccccc3n2C)c(=O)n1-c1cc(C)cc(C)c1`, “inactive”.
Turning to `Cc1ccc(-c2nn(CCC(=O)Nc3ccc(OC(F)(F)F)cc3)c(=O)c3ccccc23)cc1`, the Potency result is “inactive”.
On the same count and under the same terms, for `COc1ccc(-c2c(-c3cc(OC)cc(OC)c3)n(C)c3ccc(-c4ccn[nH]4)cc23)cc1` the value was 11.6 µM (active); for `COc1cc(/C=C/C(=O)OCC(=O)N2CCOCC2)ccc1OCC#N`, “inactive”; for `Cc1cc2c(cc1C)NC1(C[C@H]3CCC(=O)N4CC[C@@H](C1)[C@@H]34)C(=NC(C)(C)CC(C)(C)C)N2` (stereo partly specified), “inactive”.
